Results reported in PubChem BioAssay AID686979 (National Center for Advancing Translational Sciences (NCATS), 2013).
Screen size: about 420,000 compounds; about 50,000 (12%) were called active. Where a call stands in place of a potency, no number is given. Not shown: some 26% with an inconclusive outcome. The call rests on the fitted dose curve; in most records, active means well fitted inhibition curve with a large enough effect; inconclusive means small, poorly fitted or top-dose-only effect; inactive means flat fitted curve, though single readings scatter. This excerpt belongs to a sample that is enriched for actives. Where a SMILES comes first, the peptide text is derived from it. [ ]: non-standard residue; d: D form. ξ: configuration not given here. ξM = CSCCC(N)C(=O)O
Potency means the concentration at half of the fitted maximal effect.

Experiment: qHTS for Inhibitors of human tyrosyl-DNA phosphodiesterase 1 (TDP1): qHTS in cells in presence of CPT; further: nearly all actives have a fitted effect of over 55% in size
Conditions: chicken DT40 Tdp1-/-;hTDP1 cells + 20 nM CPT, ATP luminescence, 48 h; series mostly up to 46.2 µM
In short: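 Cell growth measured by CellTiter-Glo luminescence after a minimum 48 h, 37 C compound exposure with 20 nM CPT in Tdp1-knockout DT40 cells stably expressing hTDP1, seeded 400/well; qHTS titration format.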
In the case of `CCOC(=O)CN1C(C(=O)c2ccccc2)=C(OC(=O)C(C)(C)C)c2ccccc2S1(=O)=O`, the Potency is reported as 20.6 µM (active). In the case of `O=C(NCc1nnc(SCC(=O)N2CCCCCC2)o1)c1ccc(F)cc1`, the Potency is reported as “inactive”. In the case of `CCc1cc2c(cc3c(=O)n(CC(=O)N4CCN(c5cc(Cl)ccc5C)CC4)nc(CC)n32)s1`, the Potency is reported as “inactive”. In the case of `COc1ccc2c(C)cc(SCC(=O)NCC3CCCO3)nc2c1` (centres undefined), the Potency is reported as “inactive”. With `CCc1c(Nc2ccccc2C)nc(N)[nH]c1=O` the Potency was “inactive”. For `COc1nc(-c2ccc(Cl)cc2)ccc1-c1noc(-c2cccs2)n1`, the Potency was “inactive”. For `Cc1cc(NS(=O)(=O)c2ccc(NC(=O)c3cccnc3)cc2)nc(C)n1`, the Potency was “inactive”. In the case of `CC1=C(c2ccc(C)c(C)c2)S(=O)(=O)NC1=NCc1ccccc1Cl`, the Potency is reported as “inactive”. In the case of `NC(=O)c1sc(-c2ccsc2)cc1N`, the Potency is reported as “inactive”. In the case of `O=C(N/N=C/c1ccc([N+](=O)[O-])o1)c1cn(-c2ccccc2)nc1-c1ccc(F)cc1`, the Potency is reported as 7.31 µM (active). For `Cn1c(=O)c2sccc2n2c(CCC(=O)NCc3ccccc3Cl)nnc12`, the Potency was “inactive”. In the case of `O=C(Cc1ccsc1)N1CCN(S(=O)(=O)c2cc(C(F)(F)F)cc(C(F)(F)F)c2)CC1`, the Potency is reported as “inactive”. With `Cc1ccn(CC(=O)NC2CCCN(Cc3ccccc3F)C2)n1` (centres undefined) the Potency was “inactive”. In the case of `C#CCN(C[C@H]1[C@H](OC(=O)NC2CCCC2)[C@H](OC(=O)NC2CCCC2)C[C@H]2C(=O)N(c3ccccc3)C(=O)[C@@H]12)S(=O)(=O)c1ccc(C)cc1`, the Potency is reported as “inactive”. For `O=C(N[C@H]1C/C=C\C(c2ccc(F)cc2)N(Cc2ccccc2)C(=O)C1)OCC1c2ccccc2-c2ccccc21` (some centres undefined), the Potency was 18.4 µM (active). With `COc1ccc(-n2c(C)cc(C(=O)CSc3nnc(-c4cccs4)o3)c2C)cc1` the Potency was 16.4 µM (active). With `CCc1cccc(C)c1NS(=O)(=O)c1cc(Br)cnc1N` the Potency was “inactive”. In the case of `CCCc1ccc(-c2c(C)sc(NC(=O)c3ccnn3C)c2C#N)cc1`, the Potency is reported as 23.1 µM (active). With `COC(=O)Cc1nc2c(N)nc(N)nc2[nH]c1=O` the Potency was “inactive”. With `Cc1oc(-c2ccccc2F)nc1CS(=O)CC(=O)NCCN1CCCCC1C` (centres undefined) the Potency was “inactive”. For `CC1CCCN(c2cc3c(cc2F)c(=O)c(S(=O)(=O)c2cccc(Cl)c2)cn3Cc2ccccc2)C1` (centres undefined), the Potency was “inactive”. In the case of `Cc1ccc(S(=O)(=O)n2nc(OC(=O)C(C)(C)C)cc2N)cc1`, the Potency is reported as “inactive”. For `Cc1cc(C(=O)Nc2cccc(C(F)(F)F)c2)c2c(C)nn(-c3cccc(F)c3)c2n1`, the Potency was 18.4 µM (active). For `CCOc1ccccc1NC(=O)CSc1ncc(S(=O)(=O)c2ccc(C(C)(C)C)cc2)c(=O)[nH]1`, the Potency was “inactive”. With `COC(=O)c1cc(NC(=O)c2cccnc2)ccc1N1CCOCC1` the Potency was “inactive”. With `COC(=O)CNC(=O)C(CCSC)NC(C)=O` (centres undefined) (Ac-[ξM]-Gly-OMe) the Potency was “inactive”. With `CCc1ccc(NC(=O)CN2CCC(C(=O)c3ccc(OC)cc3)CC2)cc1` the Potency was 5.8 µM (active). With `CN(Cc1ccc(F)cc1)C(=O)CN1C(=O)c2ccccc2S1(=O)=O` the Potency was “inactive”. For `O=c1cc(CO)oc(C(Nc2cccc(C(F)(F)F)c2)c2ccccn2)c1O` (centres undefined), the Potency was “inactive”.
